An excerpt weighted towards active compounds, which were near 10% of everything screened.
HP1b chromo inh: inhibitors of HP1-beta chromodomain binding to methylated histone tails | P83916 | AlphaScreen HP1-beta / biotin-H3K9me3 peptide binding | Potency, µM (top dose mostly 114 µM), inactives show at the top dose activity change, negative = inhibition, hits mostly inhibitors | 390,000 tested, 0.56% active | AID 540317; also: nearly all actives have a fitted effect of over 70% in size
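AlphaScreen: HP1-beta (50 nM) preformed 30 min with biotin-H3(1-18)K9me3 peptide (50 nM) in PBS pH 7.4, 0.01% Tween-20. Compound added for 30 min at RT, then streptavidin donor/nickel chelate acceptor beads (10 ug/mL) for 30 min.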
GLS inh: glutaminase GLS (human) inhibition; GLS enzymatic activity, qHTS titration; Potency, µM (series often up to 45.5 µM), for inactives: at the highest dose activity change, negative = inhibition, usual class: inhibitors; O94925; 410,000 tested, 0.21% active; AID 624170; also: % is scaled to controls: 0 for no effect and ±100 for the full control effect
Target sequence (O94925 whole entry, looked up): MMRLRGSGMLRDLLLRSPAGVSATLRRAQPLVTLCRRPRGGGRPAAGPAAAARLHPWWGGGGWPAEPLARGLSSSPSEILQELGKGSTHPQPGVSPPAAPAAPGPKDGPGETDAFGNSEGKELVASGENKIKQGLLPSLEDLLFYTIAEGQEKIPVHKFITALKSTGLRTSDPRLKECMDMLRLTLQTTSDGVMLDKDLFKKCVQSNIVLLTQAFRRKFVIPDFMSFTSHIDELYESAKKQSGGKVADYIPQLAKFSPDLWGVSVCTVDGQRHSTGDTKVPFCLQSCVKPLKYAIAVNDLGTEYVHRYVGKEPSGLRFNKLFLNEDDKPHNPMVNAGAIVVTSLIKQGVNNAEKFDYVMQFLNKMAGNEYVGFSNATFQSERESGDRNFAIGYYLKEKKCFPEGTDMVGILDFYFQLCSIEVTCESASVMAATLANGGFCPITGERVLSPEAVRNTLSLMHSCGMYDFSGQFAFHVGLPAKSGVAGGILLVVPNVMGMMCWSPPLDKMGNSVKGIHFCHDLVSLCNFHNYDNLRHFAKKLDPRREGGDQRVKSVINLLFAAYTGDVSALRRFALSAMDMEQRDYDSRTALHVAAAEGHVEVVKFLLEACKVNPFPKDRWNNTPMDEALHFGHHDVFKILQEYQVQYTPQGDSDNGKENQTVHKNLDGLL
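hKGA in 45 mM KH2PO4 pH 8.2, 0.02% Tween-20 with pin-transferred compounds; 1 mM L-glutamine (stock) plus glutamate oxidase/HRP/Amplex Red coupling added. Fluorescence read initially and after 30 min at RT.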
BAZ2B inh: blocks human BAZ2B | Q9UIF8 | AlphaScreen BAZ2B-H3K14Ac peptide displacement | Potency, µM (doses to about 114 µM), without a hit: top-dose activity change, negative = inhibition, hits mostly inhibitors | 360,000 tested, 4.4% active; also: % is scaled to controls: 0 for no effect and ±100 for the full control effect; nearly all actives have a fitted effect of over 60% in size
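Complex of BAZ2B and biotin-H3K14Ac (50 nM apiece) forms over 30 min at RT, then faces library compounds up to 110 uM for another 30 min; AlphaScreen beads added, 20 min dark incubation, luminescence read.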
JMJD2A Tudor inh: JMJD2A Tudor domain (human) inhibition. AlphaScreen JMJD2A-Tudor / H3K4me3 peptide binding. Potency, µM (highest dose often 114 µM), for the others: top-dose activity change, negative = inhibition, actives largely listed as inhibitors. 390,000 tested, 4.4% active. AID 504339. O75164; also: % is scaled to controls: 0 for no effect and ±100 for the full control effect; nearly all actives have a fitted effect of over 50% in size
G9a inh: G9a (human) methyltransferase inhibition. Q96KQ7. G9a H3K9 monomethylation, AlphaScreen, 2 h. Potency, µM (series often up to 102 µM), without a hit: top-dose activity, negative = inhibition, hits mostly inhibitors. 350,000 tested, 8.8% active; also: % is scaled to controls: 0 for no effect and ±100 for the full control effect; nearly all actives have a fitted effect of over 75% in size
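Readings reflect AlphaScreen signal from monomethyl-H3K9 antibody detection. HMT at 20 nM; substrate b-H3K9 500 nM; cofactor SAM 20 uM; 2 h RT reaction; compounds tested as titrations in qHTS with 15 min preincubation.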
Active calls of the source: *; u = inconclusive; x = no result given; [ ] = remark or other dose. Calls follow the shape of the dose curve; as a rule, active = well fitted curve in the direction sought with a large enough effect; inconclusive = small, poorly fitted or top-dose-only effect, or another doubt; inactive = no such curve, though single readings can be large; an effect the other way counts as inactive or inconclusive. Potency is read from the fitted curve at half-maximal effect.

SMILES	HP1b chromo inh	GLS inh	BAZ2B inh	JMJD2A Tudor inh	G9a inh
COc1cc(OC)cc(C(=O)Nc2ccc3c(c2)N(C2CCCC2)C(=O)c2ccccc2S3)c1	19%	6%	-6%	-15%	0%[59 µM]
C=CCn1c(SCn2nnc3ccccc3c2=O)nnc1-c1ccc(F)cc1	41%	-11%	10%	-7%	32µM*
COc1ccc(OC)c(/C=N/NC(=O)C(=O)N2CCCC2)c1	69%	-4%	-2%	-8%	28%
CN(C)CCCn1c2c(c(SCC(=O)Nc3ccc4c(c3)OCCO4)nc1=O)CCC2	12%	7%	-2%	-4%	u
O=C(CSc1ccc([N+](=O)[O-])cn1)Nc1ccccc1N1CCOCC1	16%	3%	-25%	-27%	40µM*
CCCCNC(=O)c1ccc(NC(C)=O)c(Cl)c1	30%	-10%	-12%	-2%	-9%
CN(CCOc1ccccc1)CC(=O)Nc1ccc(Br)cc1F	97%	6%	79%	63%	181%
O=C(CC1C(=O)NCCN1Cc1ccc(F)cc1)NCCN1CCCc2ccccc21 (stereo unspecified)	-9%	26%	79µM*	u	x
Cn1cccc1CC(=O)N/N=C\c1ccccc1	7%	8%	-31%	-19%	-43%
O=C(NCC1CCCO1)c1ccc(COc2ccc(F)cc2)o1 (stereo unspecified)	44%	2%	-10%	-5%	-43%[12.7 µM]
COc1cc(-c2nc3ccc(C)cn3c2Nc2ccc3c(c2)OCCO3)ccc1O	50µM*	13µM*	14µM*	u	22µM*
Cc1ccc(OCCSc2nc3ccccc3n2CC(=O)N2CCCCC2)c(C)c1	3%	1%	-25%	-30%	14µM*
CCN(CC)CCCNC1=C(Cl)C(=O)c2ccccc2C1=O	-15%	0%	-26%	-30%	u
Cn1cnc2cc(NCc3cccs3)ccc21	1%	-14%	-30%	-34%	u
Cc1nc(-c2ccccc2)cc(=O)[nH]1	14%	3%	4%	-3%	1%
COC(=O)c1ccc(-c2nc3cc(Cl)c(N)cc3s2)cc1	45%	-4%	2%	10%	4%[59 µM]
COc1ccc(N2C(=O)/C(=C/N(C)C)NC2=S)cc1	u	u	-12%	18µM*	3.5µM*
CCCN1C(=O)C(NC(C)=O)c2ccccc21 (stereo unspecified)	14%	5%	-24%	-12%	40µM*
Cc1nc(CC(=O)Nc2ccc(N(C)C)cc2)cs1	13%	-3%	u	u	14µM*
CCCCNC(=O)c1cc2c(=O)n3cccc(C)c3nc2n1C	x	x	-2%	x	2%
CN(C(=O)c1ccc(NC(=O)Cc2cccc(NC(=O)C3CCCN(C(=O)C4CCCC4)C3)c2)cc1)C1CCCC1 (stereo unspecified)	36%	-2%	1%	-9%	-7%[2.33 µM]
CCOC(=O)c1c(-c2ccc(-c3ccccc3)cc2)csc1NC(=O)CCN1CCOCC1	-14%	7%	-32%	u	u
CC1=NN(C(N)=S)C(=O)C1N=Nc1ccc(Br)cc1 (stereo unspecified)	14%	0%	-11%	-27%	x
C=CCN(c1ccccc1)S(=O)(=O)c1cccc(C(=O)NNC(=O)c2ccccc2O)c1	4%	16%	-10%	89µM*	31%
CCN(CC)CCN(C(=O)c1ccc2ccccc2c1)c1nc2cc3c(cc2s1)OCO3	15%	-6%	u	u	40µM*
SMILES	HP1b chromo inh	GLS inh	BAZ2B inh	JMJD2A Tudor inh	G9a inh
CC(C)c1nnc(NC(=O)CCS(=O)(=O)Cc2ccccc2)s1	-16%	14%	0%	1%	28µM*
CCOc1ncccc1C(=O)OCC(=O)c1c(N)n(C)c(=O)n(C)c1=O	-2%	23%	16%	-5%	20%
CN(C)CCCN(C(=O)c1ccc(C(=O)c2ccccc2)cc1)c1nc2cc3c(cc2s1)OCCO3	-6%	-1%	32µM*	50µM*	x
Cc1ccc(NC(=O)CN2CCN(C)CC2)cc1Br	u	-1%	50µM*	5.6µM*	x
COc1cccc(CNC(=O)C2CCN(Cc3cc4ccccc4n3Cc3ccc(C)cc3)CC2)c1	38%	-6%	-21%	-25%	-35%[59 µM]
CCCn1c(SCC(=O)c2cc(C)ccc2C)n[nH]c1=O	35%	7%	-21%	-27%	7.1µM*
CN(C)c1ccc(NC(=O)CCN2C(=O)c3cccc([N+](=O)[O-])c3C2=O)cc1	29%	14%	-35%	-17%	10µM*
O=C(CCc1nnc2n(Cc3ccc(F)cc3)c(=O)c3ccccc3n12)N1CCN(c2ccccn2)CC1	13%[57 µM]	-9%	-10%	-7%	4%[59 µM]
Cc1ccc(CNC(=O)c2ccc(Cn3c(=O)c4ccccc4n(CC(=O)Nc4ccc(C)cc4C)c3=O)cc2)cc1	37%	-1%	-25%	-7%	-1%[59 µM]
CC1=C(C(=O)Nc2ccc(CC(=O)NCc3ccccc3C)cc2)SCCO1	47%	5%	u	-16%	23%
COc1ccc(/C=C2\CN(Cc3ccccc3)C/C(=C\c3ccc(OC)c(O)c3)C2=O)cc1O	u	15%	40µM*	u	45µM*
O=[N+]([O-])c1ccccc1CN1CCN(c2ncccn2)CC1	u	-4%	50µM*	18µM*	u
CC(NCc1ccc([N+](=O)[O-])cc1)C1COc2ccccc2O1 (stereo unspecified)	u	-2%	50µM*	7.9µM*	u
CCOc1ccccc1CNC(=O)Cn1c(-c2ccccc2)cc(C(C)=O)c1C	4%	-4%	-8%	-21%	1%[59 µM]
C=C1C(c2ccc(C)cc2)=CCc2cc(C)cc(C)c21	x	x	x	x	29%[59 µM]
NNC(=O)c1csc(-c2ncc(C(F)(F)F)cc2Cl)n1	34%	u	5%	-11%	15%
CC(Oc1ccc(F)cc1)C(=O)NCC1(N(C)C)CCCCC1 (stereo unspecified)	23%	4%	-7%	-12%	-2%[59 µM]
CC(C)CCSc1nc2c(c(=O)[nH]c(=O)n2C)n1CCCc1ccccc1	34%	-1%	7%	-1%	40µM*
O=C1ON=C(c2ccccc2)/C1=C\c1ccco1	55%	26%	u	-9%	32µM*
OC(c1ccc(Cl)cc1)c1nccc2ccccc12 (stereo unspecified)	21%	-1%	-38%	-27%	40µM*
COc1cc(NC(=O)NC(C)c2c(-n3cccc3)sc3c2CCN(C)C3)cc(OC)c1 (stereo unspecified)	-8%	-47%	u	u	u

Compound activity deposited in PubChem by National Center for Advancing Translational Sciences (NCATS).
